Source: PubChem BioAssay (Tox21)
Unmarked numbers belong to inactive results. Records with an inconclusive call do not appear. Entries that show only a call come without a potency. Calls of active or inactive are those of the source. Unless noted, calls come from the whole dose curve.

Experiments:
[1] = Nuclear factor erythroid 2-related factor 2/antioxidant responsive element (Nrf2/ARE) small molecule agonists: qHTS cell viability counter screen in human keratinocytes (AID 1919968; active = well fitted curve in the direction sought with a large enough effect in the repeat runs; an effect the other way counts as inactive or inconclusive; note: nearly all actives have a fitted effect of over 55% in size)
Outline: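 KeratinoSens HaCaT cells, 1,500/well, preincubated 5 h, then exposed to compounds in DMSO for 23 h at 37 C/5% CO2. Viability read as CellTiter-Fluor fluorescence after 1 h, in the same wells as the ARE-luciferase read.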

[2] = Nuclear factor erythroid 2-related factor 2/antioxidant responsive element (Nrf2/ARE) small molecule agonists: luciferase reporter gene qHTS assay in human keratinocytes (AID 1919969); note: nearly all actives have a fitted effect of over 35% in size; note: potency is the fitted concentration of half-maximal effect
[3] = target: KiSS-1 receptor (Homo sapiens) (UniProt Q969F8); assay: Human kisspeptin (KISS1R) small molecule agonists, calcium flux assay in KISS1R-HEK293 cells (AID 1920064; active = well fitted curve in the direction sought with a large enough effect in the repeat runs; an effect the other way counts as inactive or inconclusive)
Outline: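 HEK293 cells stably expressing human KISS1R were loaded with calcium dye for 1 h at 37 C, then given compound; fluorescence (Ex/Em 480/540) was read kinetically for 3 min. Fifteen concentrations, triplicate.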

[4] = G protein-coupled receptor (GPCR) small molecule agonists, calcium flux assay: HEK293 wild type cell line counter screen (AID 1920065)
Outline: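 Wild-type HEK293 cells plated 18 h, loaded with calcium dye 1 h at 37 C, then compounds added in agonist mode (ATP as positive control). Kinetic fluorescence Ex/Em 480/540 recorded 3 min at 1 sec intervals; 15 concentrations, triplicate.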

[5] = p53 small molecule agonists, cell-based qHTS assay with rat liver microsomes (AID 1963578)
Outline: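 Metabolic activation by rat liver microsomes and NADPH, each 0.5 mg/mL final, added right after compounds to p53RE-bla reporter cells (4,000/well, plated 5 h earlier). 16 h at 37 C, then LiveBLAzer substrate for 2 h at room temperature in the dark; fluorescence read-out.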

[6] = p53 small molecule agonists, cell-based qHTS assay with human liver microsomes: qHTS cell viability counter screen (AID 1963579); note: nearly all actives have a fitted effect of over 45% in size
Outline: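 Metabolic activation used human liver microsomes and NADPH, both 0.5 mg/mL final, over 16 hours at 37 C on p53RE-bla cells (4,000/well). Cytotoxicity measured by CellTiter-Glo luminescence, 30 min at room temperature.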

[7] = p53 small molecule agonists, cell-based qHTS assay with rat liver microsomes: qHTS cell viability counter screen (AID 1963580); note: nearly all actives have a fitted effect of over 45% in size
Outline: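 p53RE-bla HCT-116 cells were exposed 16 h at 37 C to compounds with rat liver microsomes (0.5 mg/mL) and NADPH (0.5 mg/mL). Viability was measured in the same wells as ATP content by CellTiter-Glo luminescence.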

[8] = p53 small molecule agonists, cell-based qHTS assay: qHTS cell viability counter screen (AID 1963581); note: nearly all actives have a fitted effect of over 45% in size
Outline: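 p53RE-bla HCT-116 cells, compounds added 5 h after plating and incubated 16 h at 37 C. Cytotoxicity measured in the same wells as intracellular ATP by CellTiter-Glo luminescence after 30 min at room temperature.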

[9] = p53 small molecule agonists, cell-based qHTS assay (AID 1963582; active = well fitted activation curve with a large enough effect in the signal ratio in the repeat runs, not every such curve was filed as active; the % refers to the signal ratio)
Outline: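 p53RE-bla reporter cells, compounds added in DMSO after 5 h plating, incubated 16 h at 37 C. Beta-lactamase read via 2 h room-temperature LiveBLAzer B/G FRET substrate, fluorescence intensity.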

[10] = target: 5-hydroxytryptamine receptor 2A (Homo sapiens) (UniProt P28223); assay: 5-hydroxytryptamine receptor 2A (HTR2A) small molecule agonists, cell-based qHTS assay (AID 1963587); note: nearly all actives have a fitted effect of over 30% in size
Outline: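 CHO cells stably expressing human HTR2A, plated 18 h, loaded with calcium dye 1 h at 37 C. Agonist mode: compounds added and intracellular calcium fluorescence recorded kinetically for 2 min at 1 sec intervals.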

[11] = target: Muscarinic acetylcholine receptor M1 (Homo sapiens) (UniProt P11229); assay: Cholinergic receptor muscarinic 1 (CHRM1) small molecule antagonists, cell-based qHTS assay (AID 1963588); note: nearly all actives have a fitted effect of over 40% in size
Outline: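 CHRM1-CHO calcium-flux assay, antagonist mode. Cells were seeded 18 h, dye-loaded 1 h at 37 C and given compound for 5 min at RT, then acetylcholine was added at 50nM. FDSS fluorescence was read 3 min; 15 concentrations, three runs.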

[12] = target: Muscarinic acetylcholine receptor M1 (Homo sapiens) (UniProt P11229); assay: Cholinergic receptor muscarinic 1 (CHRM1) small molecule agonists, cell-based qHTS assay (AID 1963589); note: nearly all actives have a fitted effect of over 35% in size
Outline: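 CHO cells stably expressing human CHRM1 were loaded with calcium dye for 1 h at 37 C, then compound was added in agonist mode. Intracellular calcium fluorescence was followed kinetically at 1 s intervals. Fifteen concentrations were tested in three independent runs.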

[13] = cAMP Responsive Elements (CRE) small molecule agonists, cell-based qHTS assay (AID 1963590)
Outline: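 CRE-bla HEK 293T cells, 2,000/well in DMEM with 10% dialyzed FBS and 25 mM HEPES, pre-incubated 18 h at 37 C, then exposed to compound 3 h at 37 C. Beta-lactamase reporter read with LiveBLAzer B/G FRET substrate after 2 h at room temperature.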

[14] = cAMP Responsive Elements (CRE) small molecule antagonists, cell-based qHTS assay (AID 1963591; active = well fitted inhibition curve with a large enough effect in the signal ratio in the repeat runs, not every such curve was filed as active; the % refers to the signal ratio)
Outline: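 CRE-bla HEK293T cells plated 18 h, then given compound plus NKH477 at 0.25 uM final for 3 h at 37C. Beta-lactamase reporter read with LiveBLAzer B/G FRET substrate after 2 h at room temperature.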

[15] = target: Beta-2 adrenergic receptor (Homo sapiens) (UniProt P07550); assay: Adrenergic beta2 receptor (ADRB2) small molecule antagonists, cell-based qHTS assay (AID 1963592); note: series mostly up to about 92 µM; nearly all actives have a fitted effect of over 50% in size
Outline: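 Cells (CHO, stable ADRB2 overexpression) incubated 18-20hr at 37C; compounds added from DMSO; agonist mix (1nM isoproterenol, 100uM IBMX, 25uM Ro-20-1724) added; 0.5hr RT; d2-cAMP and anti-cAMP-cryptate added; 1hr RT; 665/615 nm read.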

[16] = target: Beta-2 adrenergic receptor (Homo sapiens) (UniProt P07550); assay: Adrenergic beta2 receptor (ADRB2) small molecule agonists, cell-based qHTS assay (AID 1963593);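 note: CHO cells stably overexpressing human ADRB2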
Outline: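 CHO cells stably over-expressing ADRB2 were plated overnight at 37C, then dosed with compounds plus a stimulation mix containing 100uM IBMX and 25uM Ro-20-1724 for 0.5hr at room temperature. cAMP was measured by HTRF competition, 1hr.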

[17] = target: D(2) dopamine receptor (Homo sapiens) (UniProt P14416); assay: Dopamine D2 receptor (DRD2) small molecule agonists, cell-based qHTS assay (AID 1963594); note: nearly all actives have a fitted effect of over 35% in size
Outline: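 HEK293 cells stably expressing human DRD2, pre-treated with PDE inhibitor Ro20-1724 (0.1 mM final) and compound 10 min at room temperature, then stimulated with NKH477 (200nM […]) for 30 min. cAMP read by HTRF (665/620 nm).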

[18] = target: D(2) dopamine receptor (Homo sapiens) (UniProt P14416); assay: Dopamine D2 receptor (DRD2) small molecule antagonists, cell-based qHTS assay (AID 1963595; active = well fitted inhibition curve with a large enough effect in the signal ratio in the repeat runs, with a control signal flat; the % refers to the signal ratio)
Outline: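 Antagonism was scored as restored cAMP in HEK293-DRD2 cells. These cells were stimulated with 200 nM NKH477 and 12 nM quinpirole for 30 min at room temperature, in the presence of 0.1 mM Ro20-1724.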

[19] = p53 small molecule agonists, cell-based qHTS assay with human liver microsomes (AID 1963577);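 note: p53 response element beta-lactamase reporter cells with liver microsomes plus NADPH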
Outline: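 With metabolic activation: human liver microsomes (0.5 mg/mL final) plus NADPH (0.5 mg/mL final) added alongside compounds to p53RE-bla cells; 16 h 37 C exposure; beta-lactamase read by LiveBLAzer fluorescence.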

[20] = target: 5-hydroxytryptamine receptor 2A (Homo sapiens) (UniProt P28223); assay: 5-hydroxytryptamine receptor 2A (HTR2A) small molecule antagonists, cell-based qHTS assay (AID 1963586); note: nearly all actives have a fitted effect of over 45% in size
Outline: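 Antagonist-mode intracellular calcium assay: DOI (4 nM) added after 5 min compound pre-incubation at room temperature to dye-loaded HTR2A-CHO cells. Fluorescence followed for 3 min, sampled every second.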

Sequence of D(2) dopamine receptor (Homo sapiens) (P14416 whole entry, looked up): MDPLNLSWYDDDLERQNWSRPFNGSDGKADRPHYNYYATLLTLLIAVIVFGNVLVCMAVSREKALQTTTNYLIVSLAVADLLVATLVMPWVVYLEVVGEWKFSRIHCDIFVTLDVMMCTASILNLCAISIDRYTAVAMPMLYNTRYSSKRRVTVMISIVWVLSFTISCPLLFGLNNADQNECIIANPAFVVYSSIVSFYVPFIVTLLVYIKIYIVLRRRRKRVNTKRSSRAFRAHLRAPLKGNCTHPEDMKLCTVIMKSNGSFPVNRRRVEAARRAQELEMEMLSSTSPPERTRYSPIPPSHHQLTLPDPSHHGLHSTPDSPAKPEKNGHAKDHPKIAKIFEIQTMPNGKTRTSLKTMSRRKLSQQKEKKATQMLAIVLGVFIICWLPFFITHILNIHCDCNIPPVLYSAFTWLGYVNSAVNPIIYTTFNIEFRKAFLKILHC
Sequence of Muscarinic acetylcholine receptor M1 (Homo sapiens) (P11229 whole entry, looked up): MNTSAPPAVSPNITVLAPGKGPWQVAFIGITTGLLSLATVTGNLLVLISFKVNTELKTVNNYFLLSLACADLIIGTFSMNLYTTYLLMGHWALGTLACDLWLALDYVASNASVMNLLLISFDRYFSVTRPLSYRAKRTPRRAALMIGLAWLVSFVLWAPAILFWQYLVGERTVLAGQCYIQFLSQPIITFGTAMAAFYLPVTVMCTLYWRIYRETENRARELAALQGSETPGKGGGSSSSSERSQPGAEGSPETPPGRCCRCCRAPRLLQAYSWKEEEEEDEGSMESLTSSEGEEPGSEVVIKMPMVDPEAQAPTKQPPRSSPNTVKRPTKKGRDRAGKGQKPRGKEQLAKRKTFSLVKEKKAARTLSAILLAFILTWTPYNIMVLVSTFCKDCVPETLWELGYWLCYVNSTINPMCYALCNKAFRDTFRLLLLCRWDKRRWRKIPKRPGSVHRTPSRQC
Sequence of 5-hydroxytryptamine receptor 2A (Homo sapiens) (P28223 whole entry, looked up): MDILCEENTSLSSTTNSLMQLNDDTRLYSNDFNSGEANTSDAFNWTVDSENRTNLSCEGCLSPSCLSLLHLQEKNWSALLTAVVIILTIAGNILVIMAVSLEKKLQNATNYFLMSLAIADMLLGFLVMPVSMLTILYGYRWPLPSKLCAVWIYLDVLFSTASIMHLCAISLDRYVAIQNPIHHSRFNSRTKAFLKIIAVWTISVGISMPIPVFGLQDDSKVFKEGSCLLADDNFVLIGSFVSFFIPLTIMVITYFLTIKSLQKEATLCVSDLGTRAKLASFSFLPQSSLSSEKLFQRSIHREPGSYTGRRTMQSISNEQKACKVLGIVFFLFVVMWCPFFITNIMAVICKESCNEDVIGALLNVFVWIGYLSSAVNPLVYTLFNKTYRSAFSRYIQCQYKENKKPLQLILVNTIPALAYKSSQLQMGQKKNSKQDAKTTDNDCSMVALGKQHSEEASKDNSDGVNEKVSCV
Sequence of Beta-2 adrenergic receptor (Homo sapiens) (P07550 whole entry, looked up): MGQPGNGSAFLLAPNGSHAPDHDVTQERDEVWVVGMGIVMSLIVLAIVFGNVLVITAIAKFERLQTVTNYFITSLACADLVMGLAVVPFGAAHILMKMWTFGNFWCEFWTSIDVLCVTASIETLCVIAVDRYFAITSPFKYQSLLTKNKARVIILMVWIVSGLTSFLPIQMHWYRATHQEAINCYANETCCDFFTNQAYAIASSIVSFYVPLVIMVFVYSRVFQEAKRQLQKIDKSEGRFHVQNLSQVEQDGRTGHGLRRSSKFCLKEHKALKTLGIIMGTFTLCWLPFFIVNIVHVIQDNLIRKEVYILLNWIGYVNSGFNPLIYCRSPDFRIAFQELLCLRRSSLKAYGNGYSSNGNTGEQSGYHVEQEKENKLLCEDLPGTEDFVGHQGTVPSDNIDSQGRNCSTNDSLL
Sequence of KiSS-1 receptor (Homo sapiens) (Q969F8 whole entry, looked up): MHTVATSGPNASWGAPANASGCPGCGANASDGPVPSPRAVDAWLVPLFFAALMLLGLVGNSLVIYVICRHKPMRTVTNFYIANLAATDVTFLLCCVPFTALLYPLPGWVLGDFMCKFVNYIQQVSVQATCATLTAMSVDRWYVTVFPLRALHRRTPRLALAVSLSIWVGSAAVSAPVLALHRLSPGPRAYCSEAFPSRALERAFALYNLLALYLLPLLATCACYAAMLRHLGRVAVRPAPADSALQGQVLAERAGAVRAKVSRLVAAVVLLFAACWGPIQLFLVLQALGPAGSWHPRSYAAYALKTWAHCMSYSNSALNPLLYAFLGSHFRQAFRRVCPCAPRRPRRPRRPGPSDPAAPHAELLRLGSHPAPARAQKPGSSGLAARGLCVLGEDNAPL

CC(C)(C)c1cccc(O)c1
Potency [1]: inactive
Potency [2]: 61.1 µM (active)
outcome [3]: inactive
outcome [4]: inactive
Potency [5]: inactive
Potency [6]: inactive
Potency [7]: inactive
Potency [8]: inactive
Potency [9]: inactive
Potency [10]: inactive
Potency [11]: inactive
Potency [12]: inactive
Potency [13]: inactive
Potency [14]: inactive
Potency [15]: inactive
Potency [16]: inactive
Potency [17]: inactive
Potency [18]: inactive

C[N+](C)(C)CCCCCCCCCC[N+](C)(C)C
Potency [1]: inactive
Potency [2]: inactive
outcome [3]: inactive
outcome [4]: inactive
Potency [19]: inactive
Potency [5]: inactive
Potency [7]: inactive
Potency [8]: inactive
Potency [9]: inactive
Potency [10]: inactive
Potency [11]: inactive
Potency [13]: inactive
Potency [14]: inactive
Potency [15]: inactive
Potency [17]: inactive
Potency [18]: inactive

[O]=[Mo](=[O])=[O]
activity change, negative = cytotoxicity [1]: 1.36% [at 19 µM]
activity, positive = activation [2]: -5.06% [at 19 µM]
activation [4]: -0.132% [at 11.8 µM]
activation [19]: -1.11% [at 13.5 µM]
activation [5]: -0.845% [at 13.6 µM]
activity change, negative = cytotoxicity [6]: 2.49% [at 13.5 µM]
activity change, negative = cytotoxicity [7]: 5.17% [at 13.5 µM]
activity change, negative = cytotoxicity [8]: 14.2% [at 13.5 µM]
activation [9]: -2.07% [at 13.5 µM]
activity, negative = inhibition [20]: -16.5% [at 12.7 µM]
activation [10]: 4.75% [at 15.9 µM]
activity, negative = inhibition [11]: 1.32% [at 12.6 µM]
activation [12]: 0.586% [at 15.8 µM]
activation [13]: 0.435% [at 19 µM]
activity change, negative = inhibition [14]: 1.4% [at 18.9 µM]
activity change, negative = inhibition [15]: -19.7% [at 19 µM]
activation [17]: -0.0356% [at 19 µM]
activity change, negative = inhibition [18]: -0.307% [at 18.9 µM]

CCCCCC[C@@H](CCC)C(=O)O
Potency [1]: inactive
Potency [2]: inactive
outcome [4]: inactive
Potency [19]: inactive
Potency [5]: inactive
Potency [6]: inactive
Potency [7]: inactive
Potency [8]: inactive
Potency [9]: inactive
Potency [10]: inactive
Potency [11]: inactive
Potency [12]: inactive
Potency [13]: inactive
Potency [14]: inactive
Potency [15]: inactive
Potency [16]: inactive
Potency [17]: inactive
Potency [18]: inactive

CCCCCCCCOc1ccccc1C(=O)Nc1ccc(C(=O)OCC[N+](C)(CC)CC)cc1
Potency [1]: inactive
Potency [2]: inactive
outcome [3]: inactive
outcome [4]: inactive
Potency [19]: inactive
Potency [5]: inactive
Potency [8]: inactive
Potency [12]: inactive

CCCCCCCC/C=C\CCCCCCCC(=O)OC
Potency [1]: inactive
Potency [2]: inactive
outcome [3]: inactive
outcome [4]: inactive
Potency [19]: inactive
Potency [6]: inactive
Potency [7]: inactive
Potency [8]: inactive
Potency [10]: inactive
Potency [12]: inactive
Potency [13]: inactive
Potency [14]: inactive
Potency [15]: inactive
Potency [16]: inactive
Potency [17]: inactive
Potency [18]: inactive

C/C=C/C=C/COC(=O)C(C)C
Potency [1]: inactive
Potency [2]: 68.6 µM (active)
outcome [3]: inactive
Potency [19]: inactive
Potency [5]: inactive
Potency [6]: inactive
Potency [7]: inactive
Potency [8]: inactive
Potency [9]: inactive
Potency [20]: inactive
Potency [10]: inactive
Potency [11]: inactive
Potency [12]: inactive
Potency [15]: inactive
Potency [16]: inactive
Potency [17]: inactive
Potency [18]: inactive

CCCCCCC(CCCCCCCCCCC(=O)OCC(COC(C)=O)OC(C)=O)OC(C)=O (configuration not stated)
Potency [1]: inactive
Potency [2]: inactive
outcome [3]: inactive
outcome [4]: inactive
Potency [5]: inactive
Potency [8]: inactive
Potency [9]: inactive
Potency [20]: inactive
Potency [10]: inactive
Potency [11]: inactive
Potency [12]: inactive
Potency [13]: inactive
Potency [14]: inactive
Potency [16]: inactive
Potency [17]: inactive
Potency [18]: inactive
